What all share (assay): Euclidean distance of Cell Painting phenotypic profile (signed KS, 77 features) to DMSO centroid (dimensionless distance); higher = stronger phenotypic change vs DMSO (phenoactivity)
Settings in all cases: 48 h; 5 or 10 uM (library dependent)

One experiment concerns 786-O. The procedure, abridged:
(§1)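 At 10 or 5 uM, as set by the library, and 0.1% DMSO final, compounds were applied for 48 h to five cancer lines and one healthy fibroblast line. Stained cells were imaged confocally at 20X in 9 fields per well, and Harmony extracted 77 features scored as signed Kolmogorov-Smirnov statistics against vehicle wells on the same plate. Profiles underwent plate-position correction, correlation weighting and replicate averaging at the top dose. Phenoactivity is the Euclidean distance from each such profile to the median vehicle profile.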

Another experiment concerns A549. Put shortly: as §1
The next experiment deals with DU145. Put shortly: as §1
The next experiment has as its system FB. Put shortly: as §1
The test system of another experiment is HEPG2. The procedure, abridged: as §1
A further experiment concerns OVCAR4. Put shortly:
as §1

Structures can show the parent of a compound that is named as a salt.

Turning to `CC(C)[C@H](N)C(=O)N1CCC[C@H]1B(O)O` [Talabostat (Val-boroPro. PT-100)], the Euclidean distance in the experiment with 786-O came to 1.38; in the experiment with A549, 0.905; in the experiment on DU145, 1.12; in the experiment with FB it was 1.08; in the experiment with HEPG2 it was 0.878; in the experiment on OVCAR4, 0.712.

Consider `CN1c2ccccc2C(NCCCCCCC(=O)O)c2ccc(Cl)cc2S1(=O)=O` (centres undefined) [Tianeptine sodium], for which the Euclidean distance with 786-O amounted to 1.2; in the experiment with A549, 0.593; in the experiment with DU145, 0.767; in the experiment with FB, 1.05; in the experiment on HEPG2 it was 0.471; in the experiment with OVCAR4, 1.36.

On to `C[CH2][Hg][S]c1ccccc1C(=O)[O-].[Na+]` [Thimerosal], for which the Euclidean distance was 5.05 in the experiment with 786-O; 2.89 in the experiment on A549; 6.79 in the experiment on DU145; 6.21 in the experiment on FB; 1.5 with HEPG2; 2.69 in the experiment with OVCAR4.

On to `CN[C@@H]1[C@@H](O)[C@@H](O[C@@H]2[C@@H](O)[C@H](O[C@H]3O[C@H](CN)CC[C@H]3N)[C@@H](N)C[C@H]2N)OC[C@]1(C)O.CN[C@@H]1[C@@H](O)[C@@H](O[C@@H]2[C@@H](O)[C@H](O[C@H]3O[C@H]([C@@H](C)N)CC[C@H]3N)[C@@H](N)C[C@H]2N)OC[C@]1(C)O.CN[C@@H]1[C@@H](O)[C@@H](O[C@@H]2[C@@H](O)[C@H](O[C@H]3O[C@H]([C@@H](C)NC)CC[C@H]3N)[C@@H](N)C[C@H]2N)OC[C@]1(C)O` [Gentamicin Sulfate], for which the Euclidean distance is 1.29 with 786-O; 1.18 with A549; 1.22 with DU145; 0.978 in the experiment with FB; 0.832 in the experiment with HEPG2; 1.02 with OVCAR4.

For the compound `CCC1=C[C@H]2CN3CCc4c([nH]c5ccccc45)[C@](C(=O)OC)(C2)[C@H]13` [Catharanthine], the Euclidean distance in the experiment on 786-O came out at 1.45; in the experiment with A549, 1.4; in the experiment with DU145, 0.692; in the experiment on FB, 1.02; with HEPG2, 0.581; with OVCAR4 it was 1.41.

Regarding `C[C@@H]1[C@H](O)[C@@H](C)/C=C/C=C/CC/C=C/C=C/C=C/C=C/[C@H](O[C@H]2O[C@@H](C)[C@H](O)[C@@H](N)[C@H]2O)C[C@@H]2O[C@](O)(C[C@@H](O)[C@H](O)CC[C@@H](O)C[C@@H](O)C[C@@H](O)CC(=O)O[C@H]1C)C[C@H](O)[C@H]2C(=O)O` [Nystatin (Fungicidin)], the Euclidean distance in the experiment on 786-O is 1.05; in the experiment on A549 it was 1.12; in the experiment with DU145, 1.4; in the experiment on FB, 0.85; with HEPG2, 1.2; in the experiment on OVCAR4, 1.06.

Turning to `COc1ccc2c(c1)[nH]c1c(C)nccc12` [Harmine hydrochloride], the Euclidean distance in the experiment with 786-O worked out at 1.41; in the experiment on A549 it was 1.17; in the experiment on DU145, 1.13; with FB it was 1.58; with HEPG2, 1.06; in the experiment on OVCAR4, 1.25.

Regarding `COC(=O)C1=CCCN(C)C1` [Arecoline HBr], the Euclidean distance came out at 0.921 with 786-O; 0.978 in the experiment with A549; 1.03 with DU145; 1.12 in the experiment on FB; 0.958 in the experiment with HEPG2; 1.12 in the experiment on OVCAR4.

With `C#C[C@]1(OC(=O)CCCCCC)CC[C@H]2[C@@H]3CCC4=CC(=O)CC[C@@H]4[C@H]3CC[C@@]21C` [Norethisterone Enanthate], the Euclidean distance with 786-O came out at 2.37; with A549 it was 2.5; with DU145 it was 3.85; in the experiment with FB it was 1.34; in the experiment on HEPG2 it was 2.23; in the experiment with OVCAR4 it was 1.22.

As to `Cc1ccccc1-n1c(CF)nc2ccc(N)cc2c1=O` [Afloqualone], the Euclidean distance in the experiment on 786-O came to 0.926; in the experiment on A549, 0.643; in the experiment on DU145, 0.714; in the experiment on FB, 1.21; in the experiment on HEPG2, 0.422; with OVCAR4, 0.949.

With `CCNC1(c2cccs2)CCCCC1=O` (centres undefined) [Tiletamine Hydrochloride], the Euclidean distance in the experiment on 786-O was 1.22; in the experiment with A549, 1.39; with DU145, 1.26; in the experiment with FB it was 1.39; with HEPG2, 0.678; in the experiment with OVCAR4, 1.75.

Regarding `C=C1[C@@H](C)[C@H]2[C@H](Cc3ccccc3)NC(=O)[C@]23[C@H](OC(C)=O)/C=C/[C@@](C)(O)C(=O)[C@@H](C)C/C=C/[C@H]3[C@@H]1O` [Cytochalasin D], the Euclidean distance was determined as 4.23 in the experiment on 786-O; 3.63 in the experiment on A549; 3.2 with DU145; 4.07 in the experiment on FB; 2.24 with HEPG2; 3.87 in the experiment with OVCAR4.

`CN(C)NC(=O)CCC(=O)O` [Daminozide]: the Euclidean distance in the experiment with 786-O turned out to be 0.626; in the experiment with A549 it was 0.507; in the experiment with DU145, 0.706; in the experiment with FB, 0.873; in the experiment with HEPG2, 0.742; in the experiment with OVCAR4 it was 1.16.

With `COC(=O)[C@@H](N)CCCNC(=N)N[N+](=O)[O-]`, the Euclidean distance in the experiment on 786-O came out at 0.931; in the experiment with A549 it was 1.3; in the experiment on DU145 it was 0.775; in the experiment on FB, 1.29; in the experiment on HEPG2, 0.551; in the experiment on OVCAR4, 0.995.

For `NCC1(CC(=O)O)CCCCC1` [Gabapentin HCl], the Euclidean distance in the experiment on 786-O stood at 0.807; with A549, 0.703; in the experiment with DU145, 0.806; in the experiment with FB, 0.665; in the experiment with HEPG2, 0.483; with OVCAR4, 0.892.

`C/C(=C\c1csc(C)n1)[C@@H]1C[C@@H]2O[C@@H]2CCC[C@H](C)[C@H](O)[C@@H](C)C(=O)C(C)(C)[C@@H](O)CC(=O)O1` [Epothilone A]: the Euclidean distance worked out at 3.01 in the experiment on 786-O; 2.89 with A549; 4.3 with DU145; 2.5 in the experiment on FB; 2.34 in the experiment on HEPG2; 3.02 in the experiment on OVCAR4.

Turning to `C[N+]1(C)[C@@H]2C[C@@H](OC(=O)[C@H](CO)c3ccccc3)C[C@H]1[C@@H]1O[C@@H]12` [Methscopolamine], the Euclidean distance in the experiment with 786-O was 0.909; in the experiment on A549 it was 0.693; in the experiment on DU145, 0.721; in the experiment on FB, 0.773; with HEPG2 it was 0.666; with OVCAR4 it was 1.04.

Consider `C=CCN1CC[C@]23c4c5ccc(O)c4O[C@H]2C(=O)CC[C@@]3(O)[C@H]1C5` [Naloxone HCl], for which the Euclidean distance in the experiment with 786-O turned out to be 1.04; with A549, 0.456; with DU145 it was 0.671; with FB, 0.576; in the experiment on HEPG2 it was 0.59; with OVCAR4, 0.689.

For the compound `C#C[C@]1(O)C=C[C@H]2[C@@H]3CCC4=CC(=O)CC[C@@H]4[C@H]3CC[C@@]21CC` [Gestodene], the Euclidean distance in the experiment on 786-O was 1.29; in the experiment on A549, 0.869; in the experiment on DU145, 2.08; with FB it was 1.08; with HEPG2 it was 2.49; in the experiment with OVCAR4 it was 1.33.

In the case of `NC(=O)CN1CCCC1=O` [Piracetam], the Euclidean distance in the experiment with 786-O amounted to 1.42; with A549 it was 0.813; with DU145, 0.735; with FB, 1.08; in the experiment on HEPG2, 0.792; in the experiment with OVCAR4, 1.01.

As to `CC[C@H](C)[C@H]1O[C@]2(C=C[C@@H]1C)C[C@@H]1C[C@@H](C/C=C(\C)[C@@H](O[C@H]3C[C@H](OC)[C@@H](O[C@H]4C[C@H](OC)[C@@H](O)[C@H](C)O4)[C@H](C)O3)[C@@H](C)/C=C/C=C3\CO[C@@H]4[C@H](O)C(C)=C[C@@H](C(=O)O1)[C@]34O)O2.CO[C@H]1C[C@H](O[C@H]2[C@H](C)O[C@@H](O[C@@H]3/C(C)=C/C[C@@H]4C[C@@H](C[C@]5(C=C[C@H](C)[C@@H](C(C)C)O5)O4)OC(=O)[C@@H]4C=C(C)[C@@H](O)[C@H]5OC/C(=C\C=C\[C@@H]3C)[C@]54O)C[C@@H]2OC)O[C@@H](C)[C@@H]1O` [Avermectin B1], the Euclidean distance in the experiment on 786-O came to 1.43; with A549 it was 2.77; with DU145, 1.59; in the experiment with FB, 1.1; with HEPG2, 1.38; with OVCAR4 it was 1.76.

On to `C[C@]12CC[C@H](O)C[C@@H]1CC[C@@H]1[C@@H]2CC[C@]2(C)C(=O)CC[C@@H]12` [Epiandrosterone], for which the Euclidean distance in the experiment on 786-O was 1.32; in the experiment with A549 it was 1.2; in the experiment with DU145, 0.784; with FB it was 1.34; in the experiment with HEPG2, 0.785; with OVCAR4, 0.989.

Take `CC(=O)O[C@H]1C[C@H](O[C@H]2[C@@H](O)C[C@H](O[C@H]3[C@@H](O)C[C@H](O[C@H]4CC[C@@]5(C)[C@H](CC[C@@H]6[C@@H]5C[C@@H](O)[C@]5(C)[C@@H](C7=CC(=O)OC7)CC[C@]65O)C4)O[C@@H]3C)O[C@@H]2C)O[C@H](C)[C@H]1O[C@@H]1O[C@H](CO)[C@@H](O)[C@H](O)[C@H]1O` [Lanatoside C]: the Euclidean distance with 786-O was found to be 6.1; in the experiment on A549, 5.41; in the experiment on DU145 it was 7.41; in the experiment with FB, 3.88; in the experiment on HEPG2, 2.69; in the experiment with OVCAR4, 6.46.

`CN1C[C@H](C(=O)N[C@]2(C)O[C@@]3(O)[C@@H]4CCCN4C(=O)[C@H](Cc4ccccc4)N3C2=O)C[C@@H]2c3cccc4[nH]cc(c34)C[C@H]21` [Dihydroergotamine Mesylate]: the Euclidean distance came to 1.1 with 786-O; 1.93 with A549; 0.862 in the experiment with DU145; 1.05 in the experiment with FB; 1.1 in the experiment on HEPG2; 1.25 in the experiment on OVCAR4.

These data come from the supplement of paper PMC10127200.
